Screens: PubChem BioAssay, The Scripps Research Institute Molecular Screening Center
The list is not random: actives were taken first. Their share in the collection is about 3.5%.
TEAD-YAP inh = TEAD-YAP interaction inhibition, primary screen, TEAD-YAP interaction inhibitor project, luminescence, HEK-TIYL cells | inhibition, % at 9.12 µM | TEAD-Gal4/YAP UAS-luciferase luminescence | hit rate 1.4% among 640,000; in the data active = inhibition above about 32%;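 also: 0% = median of test compound wells and 100% = reference inhibitor wells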
GPR151 activ = activators of human GPR151, primary screen, cell-based, PathHunter beta-arrestin, luminescence; G-protein coupled receptor 151 (Homo sapiens), Q8TDV0; PathHunter beta-arrestin GPR151 cells; activation, % at 11.2 µM; hit rate 1% among 650,000; AID 1508602, 2020; in the data active = activation above about 4.9%;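 also: 0% = median of compound wells and 100% = cells with positive control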
Target sequence (Q8TDV0 whole entry, looked up): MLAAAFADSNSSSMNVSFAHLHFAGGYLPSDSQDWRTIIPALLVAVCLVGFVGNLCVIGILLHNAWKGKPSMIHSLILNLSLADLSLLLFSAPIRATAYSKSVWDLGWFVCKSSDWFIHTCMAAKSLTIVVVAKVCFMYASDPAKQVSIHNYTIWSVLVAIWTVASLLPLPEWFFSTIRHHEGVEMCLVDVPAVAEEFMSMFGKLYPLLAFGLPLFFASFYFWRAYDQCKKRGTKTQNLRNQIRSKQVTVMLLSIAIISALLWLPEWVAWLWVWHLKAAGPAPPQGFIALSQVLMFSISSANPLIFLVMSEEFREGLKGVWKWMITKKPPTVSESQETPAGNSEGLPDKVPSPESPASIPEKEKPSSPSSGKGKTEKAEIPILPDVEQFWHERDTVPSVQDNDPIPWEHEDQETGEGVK
FBW7 activator = FBW7 E3 ligase activators, primary screen, biochemical, AlphaScreen, human. F-box/WD repeat-containing protein 7 (Homo sapiens), Q969H0. AlphaScreen FBW7–phospho-cyclin E peptide binding, activator screen. normalized activity (activation), % at 26.1 µM. hit rate 0.13% among 650,000; in the data active = normalized activity above about 1.9%;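 also: purified mutant Fbw7 with reduced substrate affinity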
MITF primary = MITF inhibitors, primary screen, biochemical, AlphaScreen, human. Microphthalmia-associated transcription factor (Homo sapiens), O75030. AlphaScreen MITF homodimerization, bead proximity signal. inhibition, % at 2.6 µM. hit rate 0.91% among 650,000. AID 1259374, 2018; in the data active = inhibition above about 50%;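 also: 0% = vehicle wells with protein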
GPR151 confirm = GPR151 activators, triplicate retest, confirmation, cell-based, PathHunter beta-arrestin, luminescence. GPR151 PathHunter beta-arrestin cells, 90 min; % of EA-reagent control over plate median. 6,700 tested, under 10 active. shares compounds with GPR151 activ. activation, % at 11.2 µM;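 active = mean percent activation across replicates above the confirmation screen cutoff of 4.91%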
GPR119 counter = GPR119 activators in beta-arrestin cells, counter-screen for GPR151 activator project, cell-based, PathHunter beta-arrestin, luminescence, triplicate; hit rate 0.3% among 6,700; 90 min; 0 = compound-well median, 100 = enzyme-acceptor control; activation, % at 11.2 µM; shares compounds with GPR151 activ;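 active = mean percent activation in the counterscreen above 29.09%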;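 also: counterscreen on off-target GPR119 to flag nonselective hits from the GPR151 activator screen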
An asterisk follows results filed as active; . = no result given; ! = not confirmed by another sample.

SMILES	TEAD-YAP inh	GPR151 activ	FBW7 activator	MITF primary	GPR151 confirm	GPR119 counter
CC(=O)c1cccc(NC(=O)C(C)NS(=O)(=O)c2ccc(F)cc2)c1 (configuration not stated)	-7	6.3*	0	-4	1	5
CCC(C)NCCOCCOc1ccc(C)cc1 (configuration not stated)	10	0	0	49	.	.
CSc1cccc(NC(=O)/C=C/c2ccc([N+](=O)[O-])cc2)c1	-7	-1	0	4	.	.
CN(Cc1ccccc1)C(=O)c1ccc2c(=O)n(CCc3ccccc3)c(SCc3cccc([N+](=O)[O-])c3)nc2c1	1	11*	0	-5	-1	-16
CCc1c(C#N)c(N)nc(SCC(=O)c2cc3ccccc3oc2=O)c1C#N	0	9.9*	0	1	0	15
Cc1ccc2nc(CN3CCn4cccc4C3C)nc(N)c2c1 (configuration not stated)	-2	0	0	8	.	.
CCN1CCN(C(C)C(=O)Nc2ncc(C)s2)CC1 (configuration not stated)	4	7.0*	0	16	1	12
COc1cccc2cc(C(=O)/C=C/c3cccc(F)c3)c(=O)oc12	-2	5.4*	0	-6	0	1
CS(=O)(=O)Nc1ccccc1Oc1ccccc1	-1	7.9*	0	2	0	-4
CCN(CC)c1nc(Nc2ccc(N3CCOCC3)cc2)nc(Nc2cc(OC)c(OC)c(OC)c2)n1	-2	9.3*!	0	8	0	5
COc1ccc2c(c1)COC1(CCN(C(=O)Nc3ccccc3F)CC1)O2	-21	7.7*	1	1	1	-2
O=C(Nc1ncc(Cc2ccc(Cl)cc2Cl)s1)c1ccc(Cl)cc1	-4	5.7*	0	-12	1	-6
CC(C)(C)c1nnc(Nc2cc(Cl)ccc2Cl)[nH]c1=O	-6	5.7*	0	1	1	5
CCN1CCN(C(=O)C(CC(C)C)N2Cc3ccccc3C2=O)CC1 (configuration not stated)	-5	5.5*	0	1	0	-2
O=C(Nc1nnc(C23CC4CC(CC(C4)C2)C3)s1)c1ccccc1Cl	9	0	0	5	.	.
CN(C(=O)C1CCN(C(=O)C(C)(C)C)CC1)C(c1ccc(F)cc1)c1ccccn1 (configuration not stated)	-2	-1	0	-22	.	.
CCOc1cc(C)c(C(C)C)cc1S(=O)(=O)N(CC)CC	2	16*	0	-9	0	-1
O=C(c1cc(F)c(F)cc1F)N1CCN2C(=O)[C@@H]3CCCN3C(=O)[C@H]2C1	-6	0	0	-2	.	.
CCOCCn1ccc2c(OCC(=O)NCCOC)cccc2c1=O	0	14*	0	8	1	2
CCOP(=O)(OCC)c1nc(-c2cccc([N+](=O)[O-])c2)oc1N1CCCCC1	-5	11*	0	3	1	5
CCOC(CCn1c(SC(CC)C(=O)NCc2cccnc2)nc2ccccc2c1=O)OCC (configuration not stated)	3	7.0*	0	-7	-2	-18
N#Cc1c(-c2ccccc2)cc(-c2cccs2)nc1SCC(=O)Nc1cccc([N+](=O)[O-])c1	1	0	0	-1	.	.
CN(C)C(=O)Cn1nc2c3ccccc3nc(C3CC3)n2c1=O	-8	0	0	11	.	.
COc1ccc(-c2cc(C(F)(F)F)n3nc(C(=O)N4CCN(c5ccccc5Cl)CC4)cc3n2)cc1	1	6.1*	0	-3	0	-6
O=C(COc1ccc(Cl)cc1Cl)Nc1cccc(NC(=O)c2ccco2)c1	-23	11*	0	8	0	2
SMILES	TEAD-YAP inh	GPR151 activ	FBW7 activator	MITF primary	GPR151 confirm	GPR119 counter
Cc1cccc(NC(=O)CSc2nnc(NC(=O)COc3ccc(Cl)cc3)s2)c1	-6	6.5*	0	1	-1	-5
O=C(CNC(=O)c1ccc(Cl)cc1)N/N=C/c1ccc(OC(=O)c2ccccc2)cc1	-8	-1	0	10	.	.
Cc1ccc(-c2nc3ccccc3s2)cc1NC(=S)NC(=O)c1oc2ccccc2c1C	-20	0	0	-13	.	.
CC1CN(C(c2ccccc2)c2ccc(Cl)cc2)CC(C)N1C (configuration not stated)	5	-1	0	1	.	.
CCCCOc1ccc(NC(=O)C2CCCCC2C(=O)O)cc1 (configuration not stated)	4	0	0	8	.	.
COc1ccc(-c2nc3s/c(=C\c4ccccc4F)c(=O)n3n2)cc1	-6	0	0	2	.	.
Cc1ccc(S(=O)(=O)Nc2ccc3c(c2)OCCOCCOCCOCCOCCO3)cc1	-9	5.2*	0	-1	-1	-8
O=C(CSc1ccc(-c2ccc(F)cc2)nn1)Nc1c[nH]c(=O)[nH]c1=O	-8	-1	0	-1	.	.
CN(Cc1cscn1)Cc1ccc(C(=O)NCc2cccs2)c(=O)[nH]1	9	-1	-1	10	.	.
CC1(C)CC2CC(C)(CN2C(=O)COC(=O)/C(C#N)=C/c2ccc3c(c2)OCO3)C1 (configuration not stated)	2	6.1*	0	2	-1	-13
Cc1ccc(SC2CC(=O)N(c3ccc(F)cc3F)C2=O)cc1 (configuration not stated)	0	9.8*	0	-8	-1	-5
CC(=O)Nc1ccc(S(=O)(=O)N2CCN(C3CCCCC3)CC2)cc1	-5	2	0	17	.	.
CN1CCN(/N=C2/C(=O)Nc3ccc(Br)cc32)CC1	-1	0	0	-10	.	.
Cc1ccc(C2CC(C(F)(F)F)n3ncc(C(=O)Nc4cccc(C)c4)c3N2)cc1 (configuration not stated)	2	0	0	6	.	.
CC(=O)N(C)c1nc(-c2ccccc2)ccc1C(=O)NCC1COc2ccccc2O1 (configuration not stated)	-1	11*	0	20	0	-2
CCCN1C(=O)/C(=C/c2ccc(OC)cc2)SC1=S	-11	-1	0	9	.	.
COc1ccc(S(=O)(=O)NC(C)C(N)=O)cc1 (configuration not stated)	3	6.0*	0	3	0	2
Fc1ccc(-n2ncc3c(N4CCCCCC4)ncnc32)cc1	28	2	1	8	.	.
CCc1nnc(NC(=O)CSc2nc3cc(C)cc(C)c3cc2C#N)s1	1	0	0	3	.	.
